Source: PubChem (National Center for Advancing Translational Sciences (NCATS))
AmpC no deterg = blocks E. coli AmpC beta-lactamase in detergent-free assay | P00811 | AmpC nitrocefin hydrolysis, absorbance 480 nm, 0.0001% Triton | Potency, µM (highest dose often 57.1 µM), for the others: top-dose activity change, negative = inhibition, most hits filed as inhibitors | hit rate 0.52% among 330,000 | AID 485341;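 note: potency is the fitted concentration of half-maximal effect; plate controls were no compound for no effect and no enzyme for full effect; nearly all actives have a fitted effect of over 20% in size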
Target sequence (P00811 whole entry, looked up): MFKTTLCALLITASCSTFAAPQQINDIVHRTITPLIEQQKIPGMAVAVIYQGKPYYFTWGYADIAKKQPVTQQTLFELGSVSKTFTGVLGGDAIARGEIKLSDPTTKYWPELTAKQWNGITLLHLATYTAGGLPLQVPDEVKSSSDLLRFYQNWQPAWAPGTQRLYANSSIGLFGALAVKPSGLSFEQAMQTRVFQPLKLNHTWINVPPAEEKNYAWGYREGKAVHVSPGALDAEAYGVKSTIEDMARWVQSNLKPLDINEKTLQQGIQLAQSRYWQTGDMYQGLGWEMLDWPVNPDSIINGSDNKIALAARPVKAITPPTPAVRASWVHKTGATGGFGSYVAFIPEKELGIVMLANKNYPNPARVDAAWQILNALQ
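20 mM phosphate pH 7.0 + 0.01% (detergent screen) or 0.0001% Triton X-100; 5.3 nM AmpC reagent; cpd preinc 15 min RT; nitrocefin (800 uM stock) to start; A480 q20 s × 4 min; Activity was normalised to no-enzyme and no-compound control wells.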
HCMV inh = human cytomegalovirus inhibition; HFF cells, HCMV-luciferase reporter, 72 h; active compounds read low; AID 1259415; hit rate 4.5% among 410,000; activity change, negative = inhibition, % at 57.5 µM; in the data active = activity change below about -60%; inconclusive = no clear call, values can overlap the other calls; inactive = above about -39%
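Two compound doses tested in HFFs infected with HCMV-luciferase, MOI 1 PFU/cell, 72 h at 37C. Lysate luminescence read with OneGlo; data normalized against buffer-only and 10uM Salinomycin inhibitor controls.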
AmpC inh detg = AmpC beta-lactamase inhibition with detergent present | AID 485294 | P00811 | hit rate 0.041% among 370,000 | Potency, µM (titrated, usually from 114 µM), inactives show at the top dose activity change, negative = inhibition, most hits filed as inhibitors | AmpC hydrolysis of nitrocefin, absorbance 480 nm, 0.01% Triton;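 note: potency is the fitted concentration of half-maximal effect; 0% = no-compound wells and -100% = no-enzyme wells; nearly all actives have a fitted effect of over 25% in size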
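AmpC (5.3 nM in the dispensed reagent) in 20 mM phosphate pH 7.0 with 0.01% (detergent screen) or 0.0001% Triton X-100 was preincubated with compounds for 15 min at room temperature. Nitrocefin was then added from an 800 uM solution, and hydrolysis was followed at 480 nm.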
FMDV antiviral = foot and mouth disease virus antiviral activity | FMDV antiviral cell-based qHTS | hit rate 1.2% among 410,000 | Potency, µM (titrated, usually from 57.9 µM), for inactives: at the highest dose activity change, negative = inhibition, usual class: inhibitors | AID 1159524; calls by dose curve; tested in HEK293T cells; note: read-out not given here; potency is the fitted concentration of half-maximal effect; nearly all actives have a fitted effect of over 45% in size
HCV inhibitor = blocks hepatitis C virus. Huh7.5.1 HCVcc-Cre infection, luciferase reporter, 44 h. Potency, µM (titrated, usually from 41.8 µM), for inactives: at the highest dose activity change, negative = inhibition, actives largely listed as inhibitors. hit rate 3.4% among 340,000. AID 651820; note: potency is the fitted concentration of half-maximal effect
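Compounds are dispensed onto cells plated 4 h earlier at 1,000 per well, with HCVcc-Cre virus (about 0.5 moi) added next. Following 44 h of culture, luminescent signal is measured for 15 sec after 15 min with substrate at room temperature.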
Active calls of the source: *; ? = inconclusive; / = no result given; + = active, no number. Sampled rows, rich in hits. Any-hit rate of the full collection: about 7.3%. Unless noted, calls come from the whole dose curve; as a rule, active = well fitted curve in the direction sought with a large enough effect; inconclusive = small, poorly fitted or top-dose-only effect, or another doubt; inactive = no such curve, though single readings can be large; an effect the other way counts as inactive or inconclusive. Unless noted, % is set by controls: 0 for no effect and ±100 for the full control effect.

SMILES	AmpC no deterg	HCMV inh	AmpC inh detg	FMDV antiviral	HCV inhibitor
Cc1cc(C(=O)CSc2nnc(-c3ccco3)o2)c(C)n1C	-19.3%	-16.1	/	18.9%	11.2µM*
Cc1cnc(CNc2cc(-c3ccccc3C)ncn2)cn1	/	/	/	5.0%	/
C[C@H](O)[C@@H]1CN2CCc3c([nH]c4ccc(-c5ccc6c(c5)OCO6)cc34)[C@@H]2C[C@@H]1N(C)C(=O)Nc1ccc(F)cc1	/	-102.3*	/	?	/
O=C1NC(=O)C(c2ccccc2)(c2ccccc2)N1S(=O)(=O)c1ccccc1	/	-13.2	/	74.3%	/
CCOC(=O)[C@]12Cc3cc(C)ccc3[C@H]1N(CCC(=O)OC)C(=O)c1cc(OC)ccc12	/	-108.9*	/	31.6µM*	/
COCCN(CC(=O)Nc1cccc(C)c1C)C(=O)c1ccc(S(=O)(=O)N2CCOCC2)cc1	16.7%	-10.8	0.0%	-2.0%	11.2%
COc1ccc(C(=O)NNC(=O)c2cccc(S(=O)(=O)N3CCOCC3)c2)cc1	-7.9%	19.8	/	-1.9%	0.2%
CC(C)C[C@@H](CN1CCC[C@H]1CN1C(=O)C(=O)NC[C@@H]1Cc1ccccc1)N1C[C@H](Cc2ccc(O)cc2)N(CC2CCCCCC2)C(=O)C1=O	/	-103.0*	/	-20.2%	/
COc1cccc(-c2nc(NCCN3CCOCC3)c3ccccc3n2)c1O	115.7%	13.5	0.1%	-16.1%	10µM*
COc1ccc(NC(=O)c2cc(S(=O)(=O)N3CCCC3)c[nH]2)cc1	-31.7%	-19.2	-8.8%	15.2%	11.6%
COCCN(C(=O)COC(=O)CNC(=O)c1ccc(C)cc1)c1c(N)n(Cc2ccccc2)c(=O)[nH]c1=O	/	1.7	/	4.5%	12.9%
O=C(c1cc(COc2ccc(F)cc2Cl)on1)N(Cc1ccncc1)CC1CCCO1 (stereo not drawn)	116.7%	-61.1*	5.3%	-14.7%	?
Cc1ccc(S(=O)(=O)CCC(=O)OCc2cc(C)ccc2C)cc1	-2.9%	-20.5	?	-18.9%	?
CCCN1C(=O)C(=O)c2cc(Cl)ccc21	-12.1%	-85.6*	/	-0.4%	?
CC(C)c1ccc(N2C(=O)/C(=C/N(C)C)SC2=S)cc1	-41.1%	-60.1*	-0.1%	0.9%	-2.9%
CCOC(=O)Cn1c(=O)oc2cc(S(=O)(=O)N3CCN(c4ccccc4F)CC3)ccc21	/	-5.2	-15.0%	-8.1%	/
CCOC(=O)C1(CCOc2ccccc2)CCN(Cc2nccn2CC)CC1	91.3%	13.0	0.6%	-16.3%	?
Cc1ccc(C(=O)CSc2ncnc3ccccc23)o1	-26.0%	-60.2*	-10.4%	8.4%	3.6%
Cc1nc(S(=O)(=O)N2CCN(c3ccccc3F)CC2)cn1C	/	14.7	19.4%	-21.3%	/
COc1ccc(CCN2C(=O)CSC2=Nc2ccc(C)cc2C)cc1OC	0.3%	-8.8	-3.4%	12.6µM*	?
COC(=O)C1=C(c2ccc(OC)cc2)OC(=O)C1(C)C	-3.4%	-7.4	-5.8%	-14.0%	11.2%
COc1ccc(S(=O)(=O)N(CC(=O)NCc2ccncc2)Cc2ccccc2)cc1	12.0%	4.6	?	-27.5%	3.4%
Cc1cc(NC(=O)CSc2nnc(-c3ccccc3C)n2C)no1	-20.0%	19.3	-3.6%	-4.1%	0.1%
NS(=O)(=O)c1ccc(CCNC(=O)c2ccccc2Cc2ccccc2)cc1	-59.0%	-60.7*	-0.6%	0.0%	4.4%
CC1=C(C(=O)OCc2ccc3c(c2)OCO3)C(c2ccc(O)c([N+](=O)[O-])c2)NC(=O)N1 (stereo not drawn)	-32.2%	?	-11.4%	-26.0%	-13.7%
SMILES	AmpC no deterg	HCMV inh	AmpC inh detg	FMDV antiviral	HCV inhibitor
CC1(C)Cc2c(sc(N)c2C#N)C(C)(C)N1	-2.9%	1.4	-1.2%	9.7%	0.5%
CC(=O)OC(C)(C)/C=C/C(=O)C(C)(O)C1C(O)CC2(C)C3CC=C4C(CC(O)C(=O)C4(C)C)C3(C)C(=O)CC12C (stereo not drawn)	/	-97.8*	/	31.6µM*	?
CCOC(=O)c1c(C)oc2ncnc(N3CCN(c4ccccc4F)CC3)c12	/	-15.2	5.4%	31.6µM*	/
CCOc1ccc(Oc2ccc(C(F)(F)F)cc2NC(=O)C2=COCCO2)cc1	-0.6%	-12.7	0.4%	-25.2%	-17.0%
Cc1ccccc1C1c2[nH]c3ccccc3c2C[C@H]2C(=O)N(c3ccccc3C(=O)NCCN3CCOCC3)C(=O)N12 (stereo partly drawn)	346.2%	-31.9	-10.2%	-13.5%	?
CS(=O)(=O)N(CC(=O)N1CCCC1)c1ccc(Cl)cc1Cl	-2.0%	-27.6	-1.4%	-6.0%	2.82µM*
O=C(NCc1ccccc1Cl)c1cccc(NC(=O)c2ccccc2)c1	-29.3%	?	-12.8%	-0.5%	?
COc1ccc(NC(=S)NCCc2ccccc2)c(OC)c1	-17.2%	6.2	2.8%	-3.4%	22.4µM*
COc1ccccc1OCC(=O)N(Cc1nc(-c2ccccc2)no1)C(C)C	80.3%	-5.3	-8.4%	-2.1%	3.16µM*
O=C(OCCOc1cccc(Cl)c1)c1cc(S(=O)(=O)N2CCOCC2)ccc1F	23.6%	-7.0	0.0%	-21.5%	25.1µM*
COc1cccc(/C=C2\SC(=O)N(CCC(=O)N3CCCCC3CCO)C2=O)c1 (stereo not drawn)	185.2%	-35.2	-7.8%	-24.1%	?
Cc1ccc(C(=O)NCCSc2c(C)[nH]c3ccccc23)cc1[N+](=O)[O-]	-36.6%	11.5	4.7%	35.5µM*	11.2µM*
Cc1cccc(OCC(=O)N2CCc3ccccc3C2)c1C	/	-4.2	/	17.0%	/
O=C1NC[C@H](c2ccccc2)N(CCC23CC4CC(CC(C4)C2)C3)C1=O	-17.1%	-3.8	-12.1%	-6.7%	8.5%
Cc1ccc(-c2csc3nc[nH]c(=O)c23)cc1	-32.6%	?	-8.3%	-9.9%	-11.5%
C=CCn1c(C)cc(C(=O)COC(=O)/C=C/c2cccc(OC)c2)c1C	-27.4%	?	1.3%	-5.2%	12.6µM*
NC(=O)c1ncn2c(=O)n(CCCl)nnc12	/	-31.2	/	/	/
COc1ccccc1CNC(=O)c1ccc2nc3[nH]c4ccccc4c3nc2c1	46.6%	-86.4*	-3.7%	32.8%	?
COC(=O)[C@]12CCCCC=C1N(Cc1cccc3ccccc13)C(=O)[C@H](CC(=O)NCC13CC4CC(CC(C4)C1)C3)C2	/	-85.1*	/	-14.2%	/
COc1cccc2sc(N3CCN(C(=O)c4ccc([N+](=O)[O-])o4)CC3)nc12	156.0%	/	-1.5%	?	7.94µM*
O=C1CC[C@@H](OCc2ccccc2)CCN1CC[C@H](Sc1ccccc1)c1ccccc1	62.6%	-17.8	-17.0%	3.9%	-22.2%
Cc1cc(C(=O)CSc2nnnn2-c2ccc(O)cc2)c(C)n1Cc1ccc2c(c1)OCO2	2.24µM*	-4.6	-7.9%	?	?
O=C(N/N=C\c1cn(-c2ccccc2)nc1-c1ccccc1)c1ccc2c(c1)OCO2	-30.0%	-12.8	-3.0%	-10.0%	12.6µM*
COc1cc(C(=O)N2CCNC(=O)C2CC(=O)Nc2ccc(C)c(C)c2)cc(OC)c1OC (stereo not drawn)	/	-6.5	-2.0%	3.6%	/
COc1ccccc1NS(=O)(=O)c1cccc(NC(=O)c2[nH]c(C)c(C(C)=O)c2C)c1	-55.5%	0.0	7.2%	-29.2%	12.6µM*
Cc1nnc2c3ccccc3c(-c3ccccc3)nn12	/	-66.4*	/	/	-2.1%
COc1ccc(-n2sc3ccccc3c2=O)cc1	/	-102.0*	/	?	/
